Source: PubChem BioAssay (National Center for Advancing Translational Sciences (NCATS))
VP16 counter = VP16 counterscreen qHTS for inhibitors of ROR gamma transcriptional activity; Potency, µM (highest dose often 53.6 µM), inactives show at the highest dose activity, negative = inhibition, usual class: inhibitors; AID 2546, 2010; Drosophila S2 Gal4-VP16 UAS-luciferase, luminescence, 20 h; 310,000 compounds, 3.5% hits;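 note: Gal4-VP16 expression switched on by copper sulfate through the metallothionein promoter; % is set by controls: 0 for no effect and ±100 for the full control effect; nearly all actives have a fitted effect of over 50% in size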
uPA surface inh = qHTS for Inhibitors of Cell Surface uPA Generation | cell surface uPA generation assay, qHTS | Potency, µM (top dose mostly 38.3 µM), inactives show at the top dose activity change, negative = inhibition, most hits filed as inhibitors | 330,000 compounds, 0.31% hits | AID 540303, 2011; active = well fitted inhibition curve with a large enough effect; inconclusive = small, poorly fitted or top-dose-only effect; inactive = no such curve, though single readings can be large or run the other way; tested in mouse RAW 264.7 cells; note: % is set by controls: 0 for no effect and ±100 for the full control effect; nearly all actives have a fitted effect of over 55% in size
RORg inh = qHTS for inhibitors of ROR gamma transcriptional activity; 310,000 compounds, 5.4% hits; AID 2551, 2010; Potency, µM (series often up to 53.6 µM), for the others: top-dose activity change, negative = inhibition, hits mostly inhibitors; Drosophila S2 Gal4-RORgamma UAS-luciferase reporter, 20 h; note: % is set by controls: 0 for no effect and ±100 for the full control effect; nearly all actives have a fitted effect of over 60% in size
Target sequence (P51450 whole entry, looked up, the tested form may be a part): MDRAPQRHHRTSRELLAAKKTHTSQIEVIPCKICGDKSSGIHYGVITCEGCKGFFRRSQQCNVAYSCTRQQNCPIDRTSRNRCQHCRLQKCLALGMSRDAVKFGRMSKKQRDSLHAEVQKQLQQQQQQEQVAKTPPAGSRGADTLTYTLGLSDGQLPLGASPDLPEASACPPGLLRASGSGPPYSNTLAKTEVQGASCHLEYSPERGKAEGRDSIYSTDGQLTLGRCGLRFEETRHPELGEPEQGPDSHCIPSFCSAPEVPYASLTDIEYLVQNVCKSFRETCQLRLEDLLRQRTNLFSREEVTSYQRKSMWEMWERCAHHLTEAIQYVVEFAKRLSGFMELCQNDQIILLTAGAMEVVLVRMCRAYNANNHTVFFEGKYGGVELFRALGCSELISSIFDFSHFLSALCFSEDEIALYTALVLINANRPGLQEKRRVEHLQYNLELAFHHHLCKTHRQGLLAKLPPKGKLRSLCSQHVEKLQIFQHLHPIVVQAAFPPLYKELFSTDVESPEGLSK
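Schneider cells (Drosophila), stable Gal4 DBD–ROR gamma + UAS-luc; 1 hr cmpd preincubation; Cu2+ induction 700 uM final; 20 hr ambient; luminescence.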
Mito fusion act = qHTS Assay for Small Molecule Inhibitors of Mitochondrial Division or Activators of Mitochondrial Fusion; S. cerevisiae fusion-defective mutant growth rescue, CellTiterGlo 48 h; Potency, µM (titrated, usually from 46.1 µM), for the others: at the highest dose growth rescue (activation), usual class: activators; 320,000 compounds, 0.23% hits; AID 485298, 2010; note: % of control where 0% means no effect; nearly all actives have a fitted effect of over 45% in size
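Growth-rescue viability read-out: after 48 h at the non-permissive 37C in glycerol/ethanol YPEG, yeast mitochondrial fusion mutants are measured by CellTiterGlo luminescence; compounds (23 nl pinned per well) restoring growth score as division inhibitors or fusion activators.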
Chronic BCR inh = qHTS Assay to Find Inhibitors of Chronic Active B-Cell Receptor Signaling | ABC-DLBCL IkBa-CBG/CBR reporter, luminescence ratio, 4 h | Potency, µM (series often up to 46.1 µM), inactives show at the highest dose activity change, negative = inhibition, hits mostly inhibitors | 340,000 compounds, 0.05% hits | AID 493014, 2011; active = well fitted inhibition curve with a large enough effect in the signal ratio, with a control signal flat, not every such curve was filed as active; inconclusive = small, poorly fitted or top-dose-only effect, or effect the other way, or a change in a side signal; the % refers to the signal ratio;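 note: plate controls were basal doxycycline-induced cells for no effect and cells given 10 µM MG132 for full effect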
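TMD8 ABC-DLBCL cells carrying doxycycline-inducible green luciferase fused to IkappaBalpha plus unfused red luciferase were exposed to compounds (up to 46 uM) for 4 hrs at 37C. Activity came from the overlap-corrected green/red luminescence ratio.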
Integrin act MD = qHTS for Activators of Integrin-Mediated Alleviation for Muscular Dystrophy; alpha7betagal myoblasts, beta-gal FDG fluorescence, 48 h; AID 624291, 2012; Potency, µM (doses to about 38.3 µM), without a hit: top-dose activation, hits mostly activators; 350,000 compounds, 0.064% hits;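 note: 100% = response of the positive control SU9516; nearly all actives have a fitted effect of over 60% in size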
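alpha7betagal+/- myoblasts (passage 13, 250/well) treated 48 h at 37C with compounds at 1:260 dilution of DMSO stock. Lysed, then beta-galactosidase activity read as FDG fluorescence (ex 480/em 540) after 30 min, with pre-read for autofluorescence.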
* marks the source's active call; other numbers are inactive results. Hits are enriched below; roughly 5.5% of the tested compounds scored in any of these assays. Unless noted, calls come from the whole dose curve; as a rule, active = well fitted curve in the direction sought with a large enough effect; inconclusive = small, poorly fitted or top-dose-only effect, or another doubt; inactive = no such curve, though single readings can be large; an effect the other way counts as inactive or inconclusive. Potency is the fitted concentration of half-maximal effect.

O=C(CSc1nnc(-c2ccccc2)c(-c2ccccc2)n1)NCc1ccco1 was read as VP16 counter 1%, uPA surface inh -9%, RORg inh -26%, Mito fusion act 1%, Chronic BCR inh inconclusive and Integrin act MD -19%.
`Cc1ncsc1CCOC(=O)c1ccc(N2CCOCC2)c([N+](=O)[O-])c1` gave VP16 counter 4µM*, uPA surface inh -4%, RORg inh inconclusive, Mito fusion act 1%, Chronic BCR inh inconclusive and Integrin act MD -11%.
`S=C(Nc1ccc(Cl)cc1Cl)NC1CCCCC1` gave VP16 counter 0.89µM*, uPA surface inh 3%, RORg inh inconclusive, Mito fusion act -3%, Chronic BCR inh inconclusive and Integrin act MD -32%.
`S=C(Nc1ccccc1)N1CCCCC1` gave VP16 counter -17%, uPA surface inh -7%, RORg inh 11µM*, Mito fusion act -5%, Chronic BCR inh -1% and Integrin act MD -15%.
For Cn1c(-c2ccc(-c3ccccc3)cc2)c[nH]c1=S the results were VP16 counter 2.2µM*, uPA surface inh -5%, RORg inh 0.79µM*, Mito fusion act -3%, Chronic BCR inh inconclusive and Integrin act MD 13%.
For CNc1ccc(C(=O)Oc2cc(O/N=[N+](\[O-])N(C)C)c([N+](=O)[O-])cc2[N+](=O)[O-])cc1 the results were VP16 counter -5% and RORg inh 13%.
Screening CC(C)c1nnc(NC(=O)CSc2nnc(-c3ccco3)o2)s1 returned VP16 counter 18µM*, uPA surface inh -1%, RORg inh 11µM*, Mito fusion act 2%, Chronic BCR inh inconclusive and Integrin act MD 20%.
`CC(=O)N1CCN(C(=O)c2cc(S(=O)(=O)N3CCCCC3)ccc2Cl)CC1` gave uPA surface inh 7%, Mito fusion act 3%, Chronic BCR inh 2% and Integrin act MD 5%.
Screening O=C1C(=NO)C(c2ccccc2)Oc2ccccc21 (stereo unspecified) returned uPA surface inh -1% and Integrin act MD -6%.
`O=C(COC(=O)c1ccc(-c2ccc([N+](=O)[O-])cc2)o1)NC(=O)NC12CC3CC(CC(C3)C1)C2` gave VP16 counter -1%, uPA surface inh 4%, RORg inh inconclusive, Mito fusion act 10µM*, Chronic BCR inh 5% and Integrin act MD 20%.
CCN(CC)S(=O)(=O)c1ccc(N2CC(C(=O)NCCc3c[nH]c4ccccc34)CC2=O)cc1 (stereo unspecified) was read as uPA surface inh -6%, Mito fusion act 0%, Chronic BCR inh -21% and Integrin act MD -16%.
For COc1ccc(C(=O)Nn2c(SCC(=O)NC3CCCC3)nc3ccccc3c2=O)cc1 the results were VP16 counter inconclusive, uPA surface inh -14%, RORg inh inconclusive, Mito fusion act -7%, Chronic BCR inh inconclusive and Integrin act MD 0%.
`O=C(Nc1ccc(S(=O)(=O)N2CCCC2)cc1)c1ccc(CN2CCc3ccccc3C2)cc1` gave VP16 counter 1.4µM*, uPA surface inh -15%, RORg inh 5.6µM*, Mito fusion act 15%, Chronic BCR inh 8% and Integrin act MD -35%.
Screening COc1nc(NC(=O)c2ccc(F)cc2)nc(OC)c1-c1ccccc1 returned VP16 counter 5%, uPA surface inh 3%, RORg inh 14%, Mito fusion act 30%, Chronic BCR inh 2% and Integrin act MD -256%.
